# Autofluor counter – flagged as autofluorescent in microsphere protease counterscreen. compound autofluorescence counterscreen, microsphere flow cytometry; hits give high values. AID 624483. fluorescence intensity (concentration not given with the values). hit rate 3.1% among 360,000; in the data active = fluorescence intensity above about 16000; inconclusive = no clear call, values can overlap the other calls
# BoNT-A LC inh2 – blocks Botulinum neurotoxin A light chain protease. inhibition, % at 10 µM. multiplex microsphere protease substrate cleavage, flow cytometry. AID 588499. hit rate 0.17% among 360,000; also: plate controls were buffer without enzyme for full effect and enzyme alone for no effect
# Anthrax LF inh2 – blocks Bacillus anthracis lethal factor protease; multiplex microsphere protease cleavage assay, LF; P15917; hit rate 0.12% among 360,000; inhibition, % at 10 µM; also: plate controls were buffer without enzyme for full effect and enzyme alone for no effect
# BoNT F protease – inhibitors of Botulinum neurotoxin F light chain protease. Multiplex microsphere protease cleavage assay, flow cytometry. hit rate 0.22% among 360,000. inhibition, % at 10 µM. AID 588497; in the data active = inhibition above about 35%, passing the limit was not always enough; inconclusive = no clear call, values can overlap the other calls; also: plate controls were buffer without enzyme for full effect and enzyme alone for no effect
# BH1578 lux ind – induces V. cholerae light production without autoinducers | V. cholerae BH1578 lux reporter, luminescence, 6 h | activation, % at 18.7 µM | hit rate 0.16% among 350,000 | AID 588436; in the data active = activation mostly above about 9.7%, no sharp cut-off; inconclusive = no clear call, values can overlap the other calls; inactive = mostly below about 3.7%
# An asterisk follows results filed as active; i = inactive; ? = inconclusive; nt = no result given; + = active, no number. Only some compounds are listed: those with a hit (about 3.5% of all), similar ones and a draw of the others. Rule as the data show it, unless noted: active = inhibition above about 30%; inconclusive = no clear call, values can overlap the other calls; inactive = below that.
SMILES,Autofluor counter,BoNT-A LC inh2,Anthrax LF inh2,BoNT F protease,BH1578 lux ind
CCCCn1nnnc1NCc1cccs1,19115*,3,-1,7,0
COc1cccc(OCc2nnc(SCC(=O)NCc3ccco3)n2CCc2ccccc2)c1,20143*,1,-3,2,i
NC(=O)COC(=O)c1cc(=O)[nH]c2ccccc12,4721,-1,-5,-5,-1
Oc1ccc(O)c(-c2cnns2)c1,2424,0,-1,-4,i
O=S(=O)(c1ccc(S(=O)(=O)N(Cc2ccccc2)Cc2ccco2)cc1)N1CCCC1,16963*,-4,-4,-4,i
COc1ccc(CCN=c2c([N+](=O)[O-])nn(-c3cccc(C)c3)n2O)cc1OC,4431,4,-4,40*,1
CCOC(=O)Cn1c(-c2cccnc2Cl)nc2cc(Cl)c(Cl)cc21,20399*,?,2,-2,i
N=c1oc2ccc3ccccc3c2cc1-c1nc(-c2ccccc2)cs1,7671,34*,32*,23,0
CCOc1ccccc1N1CCN(Cc2cccc(OC)c2O)CC1,17870*,?,-3,-11,i
CCOC(=O)[C@@H]1[C@H]2COc3cc(OC)ccc3[C@@H]2N2C(=O)N(c3ccccc3)C(=O)[C@@]12C,3525,0,-3,-2,i
CC1(Cc2cc(Cl)ccc2C(F)(F)F)C(=O)Nc2ccc(OC(F)(F)F)cc21 (stereo unspecified),3628,0,5,-4,-1
CN1CCc2c(sc3c2C(=O)NC(c2cn(Cc4ccccc4)c4ccccc24)N3)C1 (stereo unspecified),20205*,11,16,-11,i
CCOC(=O)N1CCN(c2nc3ccc(C)cc3n3cnnc23)CC1,3087,2,3,-7,i
COc1cc(C(=S)N2CCCC2)cc(OC)c1O,20756*,0,-2,-1,1
Cc1cccc(CNC(=O)c2ccccc2N)c1,6202,4,6,17,0
COCCNC(=O)CN(Cc1ccc(F)cc1)C(=O)CCC(=O)Nc1nccs1,3955,-6,10,-24,0
C[C@@H]1COC(=O)[C@@H](NC(=O)OCC2c3ccccc3-c3ccccc32)C/C=C\C[C@@H](CC(=O)N(CCO)Cc2ccccc2)C(=O)N1,3279,2,-2,-18,-1
COc1ccc(C2/C(=C(\O)c3cccc(OC)c3)C(=O)C(=O)N2c2ccccn2)cc1 (stereo unspecified),23419*,?,-2,-6,i
O=C(NC1CCCCC1)N1CCCC1,21923*,1,-2,1,3
O=C1CCCc2nc(N3CCN(c4ccccc4)CC3)ncc21,3399,0,3,17,2
COc1ccccc1N=c1oc2c(OC)cccc2cc1C(=O)NCc1ccco1,20264*,1,-3,1,i
COc1ccccc1NC(=O)CN(Cc1ccco1)C(=O)c1cncc(Br)c1,4219,0,0,6,-4
COC(=O)Nc1sc2c(c1C(=O)NC1CC1)CCCCCC2,16545*,0,-2,0,0
O=C(NCCCn1ccnc1)/C(=C\c1ccco1)NC(=O)c1ccco1,2021,0,0,2,i
CC1=NN(c2ccc(C(=O)O)cc2)C(=O)/C1=C\c1ccc(OC(=O)c2cccs2)cc1,4122,-1,-7,5,0
SMILES,Autofluor counter,BoNT-A LC inh2,Anthrax LF inh2,BoNT F protease,BH1578 lux ind
Cc1cccc(NC(=O)CSc2nnc(-c3ccccc3C)o2)c1,18972*,2,-4,1,-2
COc1ccccc1Oc1cc(C#N)c(C#N)cc1-n1nnc2ccccc21,22329*,2,-8,2,0
Cc1cc(C(=O)CSc2nnc(N)s2)c(C)n1CCc1ccc(Cl)cc1,22078*,?,-3,-2,-4
O=C(/C=C/Nc1ccc(Br)cn1)c1cccc(OC(F)F)c1,5718,1,-3,-7,i
Cc1cc(NS(=O)(=O)c2ccc(NC(=O)C(C)Oc3ccc(Cl)cc3)cc2)no1 (stereo unspecified),17111*,16,2,20,i
COc1ccccc1N1CCN(S(=O)(=O)c2ccc(F)cc2)CC1,15571,1,-8,4,i
CCC(C)n1nnc2c(=O)oc3ccccc3c21 (stereo unspecified),23717*,0,0,-1,0
Cn1c(SCC(=O)N2CCOCC2)nnc1-c1cccc(NC(=O)c2ccccc2F)c1,20837*,-1,-3,-3,0
O=C1OCC/C1=C\NCCCN/C=C1\CCOC1=O,3128,0,8,-1,i
CNC(=O)NC1CCCc2ccccc21 (stereo unspecified),23281*,1,-2,1,i
O=C1c2ccccc2NC2(CCCCC2)N1c1ccc(O)cc1,6978,5,54*,156*,i
CCCCC(C(=O)NCCC(C)C)N(CCCN1CCOCC1)C(=O)c1snc(C(N)=O)c1N (stereo unspecified),20769*,0,1,0,0
OCCN1CCN(Cc2cccc(Oc3ccc(Cl)cc3)c2)CC1,20285*,1,-1,1,0
COc1ccc(N2CCN(C(CNC(=O)c3ccc4c(c3)OCO4)c3cccnc3)CC2)cc1 (stereo unspecified),3280,0,-3,-6,+
CC(=O)Nc1cccc(N2C(=O)CCC2=O)c1,2462,0,-2,-6,i
O=C(OCC#CCSc1nnc(-c2cccc3ccccc23)o1)c1ccco1,20284*,?,-2,-4,-1
CCOc1ccccc1-n1c(CN2CCN(C(=O)c3ccco3)CC2)nc2ccccc2c1=O,23399*,-1,-3,-3,0
Cc1cc(C)nc(N2CCC(C(=O)NCc3ccco3)CC2)n1,8698,0,2,-4,0
Cc1oc(-c2cccs2)nc1CN1CCC(C(=O)N2CCCC2)CC1,5362,0,6,-4,0
COc1ccccc1CNCC(O)(c1ccc(Cl)cc1)c1ccc(Cl)cc1,23819*,?,-4,-17,-2
Cc1ccc(NC(=O)CSc2nnnn2-c2cccnc2)c(C)c1,3568,0,-3,6,-2
O=C(CSc1nnnn1-c1ccc(Cl)cc1)N1CCc2ccccc2C1,21981*,1,2,3,i
CC(NC(=O)COC(=O)CN1C(=O)c2ccccc2C1=O)c1ccccc1 (stereo unspecified),?,2,0,-2,-1
Cc1ccc2[nH]c(=O)c3cc(C(=O)NCCC(C)C)sc3c2c1,3817,0,-9,41*,-2
CCN1CCCC1CNC(=O)COc1cc(=O)n(C)c2ccccc12 (stereo unspecified),23013*,1,0,0,6
C=C1C(=O)O[C@@H]2[C@H]1[C@@H](OC(=O)/C(C)=C/C)C/C(C)=C\C(=O)/C=C(\C)[C@@H]2O,3707,0,-1,-7,0
Cc1ccc2[nH]c3c(c2c1)CC/C(=C/c1ccccc1)C3=O,8375,3,-6,12,i
O=C(NCCCn1ccnc1)c1cc(C(=O)C2CCCCC2)c[nH]1,3168,0,-3,4,-3

# Screens deposited in PubChem BioAssay by several laboratories.
